Data: PMC4552634, “A New Set of Chemical Starting Points with Plasmodium falciparum Transmission-Blocking Potential for Antimalarial Drug Discovery” (PLoS ONE, 2015)
The campaign covered roughly 13,000 compounds. About 3,200 (25%) showed an effect of 50% or more. This is one part of the list.

System: P. falciparum stage V gametocytes
Parameters: BacTiter-Glo ATP luminescence viability of purified stage V gametocytes in 384-well plates, per cent inhibition versus DMSO
Settings: 48 h, 5 µM; inhibitor

Row | SMILES | % Inhibition [%]
1 | CC1(C)N=C(N)N=C(N)N1OCOc1cc(Cl)c(Cl)cc1Cl [TCMDC-131783] | 42.76
2 | CCCCCCP(=O)(COc1ccc(CCN(CC(O)COc2cccc3[nH]c(C(N)=O)cc23)CC(O)COc2cccc3[nH]c(C(N)=O)cc23)cc1)OCCCC (stereo not drawn) [TCMDC-139041] | 20.08
3 | NC(=O)c1cc2nc(Nc3ccc(F)cc3)nc(Nc3ccc(S(N)(=O)=O)cc3)c2[nH]1 [TCMDC-137043] | -45.2
4 | NC(=O)c1cc2nc(Nc3ccc(F)cc3)nc(NC3CCC3)c2[nH]1 [TCMDC-137003] | -67.45
5 | Cc1cccc2c3c([nH]c12)C1(CCN(Cc2ccccc2)CC1)NC(C(=O)NCc1ccccc1)C3 (stereo not drawn) [TCMDC-141244] | -26.21
6 | Cc1ccc(C(=O)NC2C(=O)NC2c2ccccc2)c(C)c1 (stereo not drawn) [TCMDC-131386] | 4.246
7 | COc1ccc(CN2CCC(CNCCc3c(Cl)cccc3Cl)CC2)cc1 [TCMDC-141345] | 89.6
8 | CCCCCC(NCCCC)c1ccc(OCCOc2ccc(C(CCCCC)NCCCC)cc2)cc1 (stereo not drawn) [TCMDC-137613] | 107.4
9 | COc1ccc(-n2ccnc2SCC(=O)Nc2cc(C)ccc2C)c(OC)c1 [TCMDC-123824] | -3.768
10 | CN(C)CCOc1ccc(-n2c(-c3nonc3N)nc3cncc(-c4ccc(F)cc4)c32)cc1 [TCMDC-134178] | -7.095
11 | CCCCCC(C)NC[C@@H](O)[C@H](Cc1ccccc1)NC(=O)c1cc(NCC)cc(N2CCCCS2(=O)=O)c1 (stereo partly drawn) [TCMDC-135293] | 40.73
12 | Cn1cc(CCNc2ccnc(NCCc3coc4ccccc34)n2)c2ccccc21 [TCMDC-135121] | 46.44
13 | CC1(C)C=C(c2ccncc2)c2cc(Cl)ccc2O1 [TCMDC-131771] | -9.955
14 | CC(C)Cc1c(O)nc(SCCN2CCOCC2)[nH]c1=O [TCMDC-125767] | 17.13
15 | N=C(N)c1ccc(NN=Cc2ccc(Oc3ccc(C(=N)N)cc3)cc2)cc1 [TCMDC-137493] | 43.38
16 | CN1CCCC(CN2CCN(Cc3cccc(-c4cccc(-c5nc6ccccc6[nH]5)c4)c3)CC2)C1 (stereo not drawn) [TCMDC-133912] | 100.3
17 | Cc1ccc(NC(=O)c2ccc(NCCCN(C)Cc3ccccc3)c([N+](=O)[O-])c2)cc1F [TCMDC-125686] | 12.99
18 | COc1cccc(Nc2nc(NCCO)c3ccccc3n2)c1.Cl [TCMDC-124573] | 23.38
19 | C=CCOC(=O)N1CCC(CNCc2cccc(-c3cccc(-c4nc5cccc(C)c5[nH]4)c3)c2)C1.O=C(O)C(F)(F)F (stereo not drawn) [TCMDC-133038] | -20.08
20 | CS(=O)(=O)c1ccc2nc(-c3cc(-c4ccc(OCCN5CCOCC5)cc4)cnc3N)[nH]c2c1 [TCMDC-133720] | 8.028
21 | COc1ccc(C2=C(Nc3ccc4oc5ccccc5c4c3)c3ccccc3C2=O)cc1 [TCMDC-125672] | 2.294
22 | CC1(C)C(N(O)C(=O)Nc2ccc(Cl)c(Cl)c2)N(c2ccc(Cl)c(Cl)c2)C(=O)N1CCc1ccccc1 (stereo not drawn) [TCMDC-125555] | -2.423

Row | SMILES | % Inhibition [%]
23 | O=[N+]([O-])c1ccc(Nc2nc(N/N=C/c3cc(Cl)cc(Cl)c3O)nc(Nc3ccccc3)n2)cc1 [TCMDC-123854] | 16.66
24 | O=C(Nc1ccccc1)N(Cc1ccccc1-c1cccc(CNC2CCCC2)c1)C1CCN(Cc2ccccc2)CC1 [TCMDC-140581] | 108.7
25 | Cc1cccc2[nH]c(-c3ccc(-c4cccc(NC(=O)c5cncn5C)c4)cc3)nc12 [TCMDC-137057] | -16.54
26 | COc1c(C2CCN(CCCCNC(=O)c3ccc(-c4ccc(C#N)cc4)c(O)c3)CC2)ccc2c1CCCC2 [TCMDC-138682] | 69.72
27 | CC(Cc1ccc(C(=O)Nc2ccc(CC(C)NCCc3cccc(Cl)c3)cc2)cc1)NCCc1ccc(C(F)(F)F)cc1 (stereo not drawn) [TCMDC-139790] | 137.5
28 | CCCN(Cc1nnc(-c2cccs2)o1)C(=O)CSc1nnnn1-c1cc(C)cc(C)c1 [TCMDC-125265] | 15.05
29 | COc1ccccc1CN1CCC(CNC(=O)c2cc(-c3cccc(C(F)(F)F)c3)cs2)C1.O=C(O)C(F)(F)F (stereo not drawn) [TCMDC-134450] | -43.84
30 | CCN(CCCN1CCCCC1)c1cc(C)nc(Nc2cccc(C(F)(F)F)c2C)n1 [TCMDC-132452] | 62.42
31 | c1ccc(CNCCn2c(-c3ccc4c(c3)CCO4)nc3c(N4CCCC4)cccc32)cc1 [TCMDC-134289] | 92.48
32 | Cc1cccc2[nH]c(-c3ccc(-c4ccc(NC(=O)C5CCN(C)CC5)cc4)cc3)nc12 [TCMDC-132182] | 81.12
33 | CCN(CC)CCN(Cc1ccc(-c2ccc(C(F)(F)F)cc2)cc1)C(=O)Cn1c(CCc2c(F)ccc(F)c2F)nc(=O)c2ccccc21 [TCMDC-140953] | 67.68
34 | COC(=O)c1ccc2nc(-c3ccc(C(=O)NC4CCN(Cc5ccccc5)CC4)s3)[nH]c2c1 [TCMDC-140426] | -65.59
35 | COc1cccc(O)c1CNCC(O)c1cccc(C(F)(F)F)c1 (stereo not drawn) [TCMDC-140396] | -36.87
36 | CC(=O)Nc1ccc(OCCCCN(Cc2ccccc2OC(F)(F)F)c2ccc(C(F)(F)F)c(C#N)c2)c(Cl)c1 [TCMDC-132788] | 39.51
37 | COCCNCc1cccc(-c2ccc3nccc(Nc4cc(O)ccc4C)c3c2)c1 [TCMDC-138480] | 40.94
38 | COc1ccc(O)c(Cc2cnc3nc(N)nc(N)c3c2C)c1 [TCMDC-137998] | -28.9
39 | CC(C)(CNC(=O)[C@H]1CCCCN1)c1nc(-c2ccc(Cl)c(O)c2)c(-c2ccncc2)[nH]1 [TCMDC-141070] | -44.74
40 | CCN(CC)CCN(Cc1ccc(-c2ccc(C(F)(F)F)cc2)cc1)C(=O)Cn1cc(Cc2cnn(C)c2)c(=O)n2nc(-c3ccccc3)cc12 [TCMDC-140690] | 119.2
41 | Oc1cccc(Nc2ccnc3cc(-c4ccncc4)ccc23)c1 [TCMDC-138292] | 8.476
42 | CCCC(C)Nc1nc(C)cc(NCCC(=O)Nc2ccc(OC)cc2)n1 (stereo not drawn) [TCMDC-134762] | 20.26
43 | O=C(Nc1ccc(-c2cccc(-c3nc4ccc(F)cc4[nH]3)c2)cc1)Nc1ccc(F)c(F)c1F [TCMDC-133235] | -6.689
44 | Nc1cccc(CNCc2cccc(-c3ccc(-c4nc5ccc(C(F)(F)F)cc5[nH]4)cc3)c2)c1 [TCMDC-132935] | -40.76

Row | SMILES | % Inhibition [%]
45 | N#Cc1ccc2c(c1)CN(CCCCNC(=O)c1ccc(-c3ccccc3)cc1)CC2 [TCMDC-139091] | 8.247
46 | COc1ccc(Br)cc1/C=C/C(=O)Nc1cccc(C2CCCN(C)C2)c1 (stereo not drawn) [TCMDC-133710] | 13.98
47 | CC(C)CCNC(=O)[C@@H]1[C@H]2C(=O)N(C3CCCCC3)C(=O)[C@H]2[C@H]2C=C[C@@H]3C(c4ccc(C(C)(C)C)cc4)=NO[C@@H]3N21 [TCMDC-139763] | -31.5
48 | Nc1nc(N)c2c(ccc3[nH]c(-c4ccccc4Cl)nc32)n1 [TCMDC-137840] | 117.2
49 | Oc1ccccc1N1CCN(c2ccc(-c3nc4ccccc4[nH]3)cn2)CC1 [TCMDC-124820] | -75.14
50 | CN1CCC(C(=O)Nc2ccc(-c3ccc(-c4nc5cc(C(F)(F)F)ccc5[nH]4)s3)cc2)CC1 [TCMDC-132183] | -1.127
51 | c1ccc(COc2ccc(COc3ccc(Cn4ccnc4)cc3)cc2)cc1 [TCMDC-136714] | 11.69
52 | Fc1ccc2[nH]cc(CCNCc3ccc(-c4cccc(-c5nc6ccccc6[nH]5)c4)cc3)c2c1.O=C(O)C(F)(F)F [TCMDC-132573] | 88.58
53 | CCC(CC)OC(=O)C(C)c1cccc(C(=O)c2ccccc2)c1 (stereo not drawn) [TCMDC-138666] | -7.418
54 | COc1ccccc1CCNc1nc(C)cc(N[C@@H](Cc2ccccc2)C(=O)Nc2ccccc2)n1 [TCMDC-134804] | 36.98
55 | Cc1cccc(-c2cccc(CNc3nc(NCCc4ccc(O)cc4)nc(N4CCNCC4)n3)c2)c1 [TCMDC-133810] | 31.6
56 | COc1ccccc1C1CCN(CCN2CCC(NC(=O)c3ccc(-c4ccc(C#N)cc4)cc3)CC2)CC1 [TCMDC-138880] | -25.62
57 | C=Cc1ccc(-c2c(C)[nH]c(C)c(Br)c2=O)cc1 [TCMDC-135433] | 58.24
58 | CC1CCCC(C)N1C[C@@H](O)CNS(=O)(=O)c1cccc(C(F)(F)F)c1 (stereo partly drawn) [TCMDC-134258] | 4.939
59 | CCC(C)CN1CCN(c2cc(NC(=O)c3cccs3)ccn2)C(C)C1 (stereo not drawn) [TCMDC-134995] | 14.25
60 | Cc1cccc2[nH]c(-c3cccc(-c4ccc(CN5CCN(CCO)CC5)cc4)c3)nc12 [TCMDC-133026] | 5.684
61 | Cc1ccc(Nc2nccc(Nc3ccc4c(c3)nc(Nc3cc(C(C)(C)C)on3)n4C)n2)cc1S(C)(=O)=O [TCMDC-141889] | 96.33
62 | CCCCCCN(C(=O)OCc1ccccc1)C1CCN(C(=O)OC(C)(C)C)CC1C(=O)OCC (stereo not drawn) [TCMDC-140339] | 26.28
63 | CN(c1ccnc(Nc2ccc(CS(C)(=O)=O)cc2)n1)C1CCN(Cc2ccccc2)CC1 [TCMDC-134396] | -3.005
64 | O=C(/C=C/c1ccc(F)cc1)NC1CCC(CCN2CCCN(c3ccc(C(F)(F)F)cn3)CC2)CC1 (stereo not drawn) [TCMDC-139724] | -25.55
65 | O=C(Nc1cccc(CCNCc2ccccc2)c1)Nc1cccc2ccccc12 [TCMDC-141912] | -6.517
66 | Fc1ccc(N(c2nc(-c3cc(F)cc(C(F)(F)F)c3)cs2)C2CCNCC2)cc1 [TCMDC-136656] | 103.4
